According to PubChem BioAssay (EPA / NIEHS):
Values joined by “and” are separate entries in the source; they are usually repeats but may differ in a detail not shown here. Equal values may be shown once. Some structures have more than one record in an assay (separate samples or runs), and their calls can disagree. Active and inactive are the calls of the source. The calls were made as follows: active = hit-call score of the fitted dose curve at least 0.9, where 1 is the maximum; inactive = score below 0.9.

Read-out: Basic fibroblast growth factor (bFGF), FGF2 (gene 2247)
Experiment: BSK_MyoF_bFGF: BioMAP Diversity Plus: MyoF Assay for Basic fibroblast growth factor (bFGF) Biomarker Activity (AID 2284246)
Conditions: primary human lung fibroblasts
Description: BSK_MyoF is a cell-based, multiplexed-readout assay that uses lung fibroblasts, a human […] primary cell, with measurements taken at 24 hours after chemical dosing in a microplate: 96-well plate.BSK_MyoF_bFGF is an assay component measured in the BSK_MyoF assay. It measures bFGF antibody related to regulation of gene expression using ELISA technology.Data from the assay component BSK_MyoF_bFGF was analyzed at the endpoint, BSK_MyoF_bFGF, in the positive analysis fitting direction relative to DMSO as the negative control and baseline of activity. Using a type of binding reporter, gain or loss-of-signal activity can be used to understand protein changes. To generalize the intended target to other relatable targets, this assay endpoint is annotated to the 'growth factor' intended target family, where the subfamily is 'basic fibroblast growth factor '.
The levels of cell surface (or secreted, indicated by the prefix "s") biomarker endpoints were measured by ELISA. Overt cytotoxicity to cells in confluent adherent cultures (all systems other than the BT system) was assessed by measuring total protein levels using sulforhodamine B (SRB) staining in parallel cultures at the time of biomarker measurements, indicated as SRB endpoints. For proliferation assays for adherent cell types, individual cell types are cultured at sub-confluence and relative cell numbers quantified by SRB staining at time points optimized for each system (48 h: 3C and CASM3C systems; 72 h: BT and HDF3CGF systems; 96 h: SAg system). SRB was performed by staining cells with 0.1% SRB after fixation with 10% TCA and reading wells at 560 nm.Viability and proliferation of PBMC (T cells) was quantified by Alamar Blue reduction for the SAg and BT systems. For PBMC viability (referred to as PBMC Cytotoxicity within the assay endpoint names), cells were plated (75,000/well in a 96-well plate) and then chemical samples added for 1 h before addition of activators, SEB and TSST-1 (20 ng/mL final concentration each). Cells were incubated for 90 h. Then, Alamar Blue (20 uL/well) (Invitrogen, Cat DAL1100) was added for 6 h, and the plates were read with a fluorescence microplate reader at 546/580 nm (excitation/emission). For PBMC proliferation, cells were plated and activated as above but incubated for only 16 h prior to addition of Alamar Blue. Plates were read after 6 h.

Compound | outcome | AC50
NS(=O)(=O)C(F)(F)C(F)(F)C(F)(F)C(F)(F)C(F)(F)C(F)(F)F | inactive | –
Cc1cc(O)c(C(C)(C)C)cc1C(C)(C)C | – | 5.37 µM (active)
OCC(O)CC(F)(F)C(F)(F)C(F)(F)C(F)(F)C(F)(F)C(F)(F)C(F)(F)C(F)(F)F (stereo not given) | inactive | –
NC(=O)C(F)(F)C(F)(F)C(F)(F)F | inactive | –
O=C(O)C(F)(F)OC(F)(F)C(F)(F)OC(F)(F)C(F)(F)OC(F)(F)F | inactive | –
C[Si](Cl)(Cl)CCC(F)(F)C(F)(F)C(F)(F)C(F)(F)C(F)(F)C(F)(F)F | inactive | –
OCCCCC(F)(F)C(F)(F)C(F)(F)C(F)(F)F | inactive | –
Cc1ccc(O)c(-n2nc3ccccc3n2)c1 | inactive | –
O=C=NCc1cccc(CN=C=O)c1 | inactive | –
NC(=O)C(F)(F)C(F)(F)C(F)(F)C(F)F | inactive | –
C[C@]12CC[C@H]3C(=CCc4cc(O)ccc43)[C@@H]1CCC2=O | inactive | –
OCC(F)(F)C(F)(F)C(F)(F)C(F)(F)C(F)(F)C(F)(F)CO | inactive | –
O=S(=O)(OCC(F)(F)F)C(F)(F)C(F)(F)C(F)(F)C(F)(F)F | inactive | –
CCN(CC)c1ccc(N=Nc2ccccc2)cc1 | inactive | –
CO[Si](C)(CCC(F)(F)C(F)(F)C(F)(F)C(F)(F)C(F)(F)C(F)(F)F)OC | inactive | –
O=C(O)CCC(F)(F)C(F)(F)C(F)(F)C(F)(F)C(F)(F)C(F)(F)C(F)(F)F | inactive | –
O=C(O)C(F)(F)C(F)(F)C(F)(F)C(=O)O | inactive | –
Cc1cnccn1 | inactive | –
O=C1c2c(O)ccc(Nc3ccc(CCO)cc3)c2C(=O)c2c([N+](=O)[O-])ccc(O)c21 | inactive | –

Compound | outcome | AC50
O=C=Nc1cccc2c(N=C=O)cccc12 | inactive | –
O=C(Cl)C(F)(F)C(F)(F)C(F)(F)C(F)(F)C(F)(F)C(F)(F)F | inactive | –
O=C(Cl)C(F)(F)C(F)(F)C(F)(F)C(F)(F)C(F)(F)C(F)(F)C(F)(F)F | inactive | –
OCC(F)(F)C(F)(F)C(F)(F)C(F)(F)C(F)(F)C(F)(F)C(F)(F)C(F)(F)CO | inactive | 54.4 µM (active)
C=CC(=O)OCC(F)(F)C(F)(F)C(F)(F)COC(=O)C=C | – | 15.9 µM (active) and 14.7 µM (active)
OCC(O)CC(F)(F)C(F)(F)C(F)(F)C(F)(F)F (stereo not given) | inactive | –
OC(O)C(F)(F)C(F)(F)F | inactive | –
FC(F)(F)C(F)(F)C(F)(F)C(F)(F)C(F)(F)C(F)(F)CC[Si](Cl)(Cl)Cl | inactive | –
CCOC(C=C(C)CCC=C(C)C)OCC | – | 30.7 µM (active)
COC(F)(C(F)F)C(F)(F)F (stereo not given) | inactive | –
OCCCC(F)(F)C(F)(F)C(F)(F)C(F)(F)C(F)(F)C(F)(F)C(F)(F)C(F)(F)F | – | 10.1 µM (active) and 9.64 µM (active)
O=S(=O)(O)CCC(F)(F)C(F)(F)C(F)(F)C(F)(F)F | inactive | –
O=C(F)C1(F)C(F)(F)C(F)(F)C(F)(F)C(F)(F)C1(F)F | inactive | –
C=CC(=O)OCCC(F)(F)C(F)(F)C(F)(F)C(F)(F)F | inactive | –
CCN(CC)c1ccc(C=O)cc1 | inactive | –
CCN(CCO)S(=O)(=O)C(F)(F)C(F)(F)C(F)(F)C(F)(F)C(F)(F)C(F)(F)C(F)(F)C(F)(F)F | inactive | 43 µM (active)
FC(F)(F)C(F)(F)C(F)(F)C(F)(F)C(F)(F)C(F)(F)C(F)(F)CCI | inactive | –
Brc1nc2ccccc2s1 | inactive | –
Nc1cc([N+](=O)[O-])cc(Cl)c1O | inactive | –
